Compound activity (PubChem BioAssay)
TWEAK-Fn14 inh = inhibitors of TWEAK-Fn14 interaction signaling; TWEAK-stimulated Fn14 reporter cells, luciferase luminescence, 8 h; inhibition, % at 10 µM; hit rate 2% among 360,000; in the data active means inhibition above about 50%
TROY signal inh = blocks TROY-dependent signaling in reporter cells. Q293 LMP1-TROYcd NF-kB luciferase reporter, 4 h. AID 1347056. inhibition, % at 10 µM. hit rate 0.98% among 360,000;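 active means compounds whose plate-normalised and pattern-corrected inhibition of the luciferase reporter signal at the single screening dose is 50% or more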
HSF1 inhib = HSF1 inhibition; activity change, negative = inhibition, % at 7.5 µM (by protocol); AID 2098; hit rate 0.77% among 300,000; NIH3T3-HGL HSE-luciferase, MG132-induced, luminescence 8 h; hits give low values;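 active means more than half of replicate wells show activity change below -50%, luminescence cut by over half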;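 further: luciferase reports HSF-1 transcriptional activity via heat shock element; 0% = median of DMSO wells and -100% = zero luminescence signal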
HSF-1 act = increases HSF-1 driven luciferase reporter signal. NIH3T3-HGL HSF-1 luciferase reporter, MG132, 8 h; 100% = twice DMSO control signal. activation, % at 9 µM. AID 504408. hit rate 1.7% among 300,000;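 active means mean replicate activation of at least 50% with a set share of replicates each reaching 50%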;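 further: 0% = median of the neutral control wells and 100% = twice that signal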
HSP90 refold inh = blocks HSP90-mediated luciferase refolding in reticulocyte lysate; Rabbit reticulocyte lysate, luciferase refolding luminescence, 3 h; inhibition, % at 5.6 µM; hit rate 0.91% among 290,000;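 active means inhibition above the screen-wide mean plus 3 SD, computed separately per campaign, cut at about 16% in these data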;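 further: 0% = DMSO wells and 100% = 60 µM geldanamycin wells; inhibitors lower the luminescence because luciferase stays unfolded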
LMP1 NFkB inh = reduces LMP1-driven NF-kappaB luciferase signal; LMP1-induced NF-kappaB luciferase reporter cells, luminescence; inhibition, % at 12.5 µM; hit rate 0.69% among 350,000; in the data active means inhibition above about 41%;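 further: 0% = neutral control wells and 100% = reference inhibitor control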
An asterisk follows results filed as active; x = no result given. This is a sample that favours compounds with a hit; in the whole collection about 4.7% have one here.

SMILES | TWEAK-Fn14 inh | TROY signal inh | HSF1 inhib | HSF-1 act | HSP90 refold inh | LMP1 NFkB inh
C/C(=N\Nc1nc2ccccc2s1)c1cccs1 | 68* | -1 | 1 | 26 | -4 | -38
C(=N\Nc1nncc2ccccc12)/c1ccccn1 | 74* | -19 | 20 | 43 | 29* | 30
CC1=NN(C(=O)c2c(Br)cnn2C)C(O)(C(F)(F)F)C1 (stereo not given) | 72* | -4 | -1 | -8 | -2 | -13
O=C(c1ccco1)N1CCN(c2ncnc3scc(-c4ccc(Cl)cc4)c23)CC1 | -10 | -18 | x | x | x | -7
CCOC(=O)N1CCN(Cc2c(F)cccc2F)CC1 | 71* | x | -13 | -3 | -8 | 5
CC(=O)c1ccc(NS(=O)(=O)c2ccc(C)cc2)cc1 | -4 | -5 | -32 | -46 | -5 | -18
O=c1c(=Nc2ccccc2O)c(=O)c2ccccc12 | -18 | -25 | 20 | 55* | 8 | -17
COC(=O)c1ccc2c(=O)n(CC3CCCO3)c(SCC(=O)Nc3ccccc3OC)nc2c1 (stereo not given) | 13 | -12 | 28 | 55* | 4 | 7
COc1cc(C(=O)Oc2ccccc2/C=N/NC(=O)c2ccc(C)cc2)cc(OC)c1OC | -7 | -38 | 32 | 66* | -2 | 32
CNC(=O)C1CN(C(=O)c2nn(Cc3ccccc3)c(=O)c3ccccc23)c2ccccc2O1 (stereo not given) | 14 | -2 | x | x | x | 0
C[C@@H]1C[C@H]2[C@@H]3C[C@H](F)C4=CC(=O)C(Cl)=C[C@]4(C)[C@@]3(F)[C@@H](O)C[C@]2(C)[C@@]1(O)C(=O)CO | x | x | -50* | -53 | 2 | x
CC(C)N1CCC1(C)C(=O)Nc1nccc2cccnc12 (stereo not given) | -12 | -4 | x | x | x | x
CC(=O)Nc1cccc(NC(=O)CSc2ncc(C(=O)Nc3ccccc3)c(=O)n2C)c1 | 2 | 14 | 177 | 206* | x | -12
C[C@@H]1CN([C@H](C)CO)C(=O)CCCn2cc(nn2)CO[C@H]1CN(C)C(=O)Cc1ccccc1 | -2 | 9 | x | x | x | -1
O=C(c1[nH]c(C(F)(F)F)nc1-c1ccccc1)N1CCN(Cc2c(F)cccc2Cl)CC1 | 7 | 8 | x | x | x | x
CCCN(CCC)Cc1cc(=O)oc2cc(C)c(Cl)cc12 | 1 | 0 | x | x | x | x
OC(CN1CCCCC1)Cn1c2ccc(Cl)cc2c2cc(Cl)ccc21 (stereo not given) | -34 | -35 | -2 | 16 | 9 | 6
COc1ccc(S(=O)(=O)Nc2cc3c4c(oc3c3ccccc23)CCCC4=O)cc1 | 3 | 15 | 39 | 56* | 4 | 10
Cn1cccc1/C=N/n1c(-c2ccc(Cl)cc2Cl)n[nH]c1=S | 4 | 3 | -11 | 0 | 1 | 84*
N#Cc1ccc(S(=O)(=O)N2CCCCC2c2cc(C(=O)Nc3cccc4c3CCCC4)no2)cc1 (stereo not given) | 27 | 3 | x | x | x | x
CC1(C)CC(=O)C=C(c2n[nH]nc2-c2ccccc2)C1 | -6 | -8 | x | x | x | -4
O=C(Nc1ccc2c(c1)OCCO2)C1c2ccccc2OCC(=O)N1CCc1ccccc1 (stereo not given) | 2 | -36 | x | x | x | x
CCC(=O)Nc1nc2ccc3sc(C)nc3c2s1 | 69* | 49 | -37 | -40 | 12 | -8
Cc1cc(C)c(S(=O)(=O)c2ccccc2C(=O)O)c(C)c1 | -2 | 10 | 6 | 54* | -2 | 4
CCNC(=O)C1(C)CCN(C(=O)c2cc(OC)c(OC)c(OC)c2)C1 (stereo not given) | 10 | -15 | x | x | x | x
SMILES | TWEAK-Fn14 inh | TROY signal inh | HSF1 inhib | HSF-1 act | HSP90 refold inh | LMP1 NFkB inh
CCCCN(C)c1c(C)nc2ccc(C(=O)N(CC)CCN(C)C)cn12 | 9 | -13 | x | x | x | x
CCCCn1c(SCc2c(C)noc2C)nc2cc(S(N)(=O)=O)ccc21 | -1 | -5 | 30 | 52* | 9 | 15
Cn1cc(C(=O)c2ccc(Cl)cc2Cl)cc1C(=O)N/N=C(\N)COc1ccc(Cl)cc1Cl | 57* | 19 | 3 | -8 | 5 | 25
Cn1c(NCCN2CCCC2)nc2cc(-c3cccc(C(F)(F)F)c3)sc2c1=O | -35 | -62 | x | x | x | x
C[C@@H]1CN([C@H](C)CO)S(=O)(=O)c2ccc(C3=CCCCC3)cc2O[C@H]1CN(C)C(=O)Cc1cccnc1 | 0 | -5 | x | x | x | -3
CCOc1ccc(OCc2cccc(C(=O)O)c2)cc1 | 46 | -30 | -93* | -94 | x | 83*
CCOC(=O)NC(=O)/C(C#N)=N\Nc1cccc(Cl)c1 | -1 | 56* | 0 | -25 | -3 | 3
CN(C)S(=O)(=O)c1cccc(NC(=S)N/N=C/c2cc(Br)ccc2O)c1 | 35 | 22 | 3 | 8 | 2 | 49*
